Growth inhibition data for 21 compounds are collected here from PubChem BioAssay (NCI).

This is part of a sample that, as a whole, favours compounds with a hit. Of some 79,000 tested, about 15% had one in any assay. Values without a mark were called inactive. Calls of active or inactive are those of the source. No stated cut-off is given here; in the data, active means growth inhibition above about 70%; inactive means the rest.

A short description of assay [1]: NCI Yeast Anticancer Drug Screen. Data for the rad50 strain (AID 155).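 Further: 0% = growth of vehicle-only cultures of the same strain.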 The following applies: S. cerevisiae rad50 strain growth inhibition; at 50.0 µM; hits give high values. An outline of the steps: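 Relative growth inhibition (compound vs vehicle) was measured in yeast with a defined repair-gene alteration.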
Assay [2] can be described thus: NCI Yeast Anticancer Drug Screen. Data for the mec2-1 strain (AID 157). The following applies: S. cerevisiae mec2-1 strain, at 50.0 µM, hits give high values. In a few lines:
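Strain: mec2-1 (DNA repair/cell cycle alteration). Compound exposure, then growth measured; inhibition expressed relative to vehicle.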

Assay [3] in a line: NCI Yeast Anticancer Drug Screen. Data for the sgs1 mgt1 strain (AID 161).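 Further: 0% = growth of cultures given vehicle only.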 The following applies: S. cerevisiae sgs1 mgt1 strain, at 50.0 µM, hits give high values. In a few lines: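 Genetically altered yeast, compound exposure, growth inhibition relative to vehicle.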
Assay [4] in a line: NCI Yeast Anticancer Drug Screen. Data for the cln2 rad14 strain (AID 165).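 Further: 0% = growth equal to vehicle treated cultures.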 The conditions noted are these: S. cerevisiae cln2 rad14 strain, at 50.0 µM, hits give high values. In a few lines:
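Compounds are applied to the cln2 rad14 yeast strain, and growth is then compared with that of vehicle-treated cultures to give inhibition.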

Assay [5] can be described thus: NCI Yeast Anticancer Drug Screen. Data for the bub3 strain (AID 167). The following applies: S. cerevisiae bub3 mutant strain, at 50.0 µM, hits give high values. An outline of the steps:
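Screening used yeast with an engineered genetic alteration affecting cell cycle control. Compound-exposed cultures were compared with vehicle cultures, and reduced growth was taken as inhibition.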

Assay [6] can be described thus: NCI Yeast Anticancer Drug Screen. Data for the mlh1 rad18 strain (AID 175). The conditions noted are these: S. cerevisiae mlh1 rad18 strain growth inhibition; at 50.0 µM; hits give high values. In a few lines:
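Read-out is yeast growth inhibition, calculated against vehicle-only controls. The compound was applied to a strain engineered with DNA damage repair alterations.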

`C#CCC(C)(C)C(N)=O`: the growth inhibition in assay [1] was -10.7%; in assay [2], -6.85%; in assay [3], 3.4%; in assay [4] it was -35.8%; in assay [5] it was -6.05%; in assay [6], -8.5%.

`CCOc1ccc(NC(=O)c2ccccc2O)cc1`: the growth inhibition in assay [1] was 26.9%; in assay [2] it was 14%; in assay [3], 17.7%; in assay [4] it was -9.05%; in assay [5], 17.3%; in assay [6], 43.3%.

Consider `Cc1cc2c(=O)cc(-c3ccc(F)cc3)oc2c(C(=O)O)c1C`, for which the growth inhibition was -19.1% in assay [1]; -1.1% in assay [2]; -5.6% in assay [3]; 17.4% in assay [4]; -4.4% in assay [5]; 33.3% in assay [6].

`CC1(C(=O)O)CCC2(C)CCC3(C)C(=CC(=O)C4C5(C)CCC(OC6OC(C(=O)O)C(O)C(O)C6OC6OC(C(=O)O)C(O)C(O)C6O)C(C)(C)C5CCC43C)C2C1` (stereo unspecified): the growth inhibition is 13.6% in assay [1]; 3.95% in assay [2]; -2.25% in assay [3]; 24.8% in assay [4]; 15.8% in assay [5]; 19.2% in assay [6].

Take `Cc1cc(C)c(/C=C/c2c(C)cc(C)cc2C)c(C)c1`: the growth inhibition was 9.25% in assay [1]; -12.9% in assay [2]; 4.2% in assay [3]; -26.4% in assay [4]; -4.45% in assay [5]; -0.5% in assay [6].

For the compound `Cc1cc(C)cc(NC(N)=S)c1`, the growth inhibition in assay [1] is 11.8%; in assay [2], -0.25%; in assay [3], 6.9%; in assay [4], -5.3%; in assay [5], 10.6%; in assay [6], 11.7%.

For the compound `COC1=CC(=O)c2nc3ccccc3c3ccnc1c23`, the growth inhibition is 87% (active) in assay [1]; 76.1% (active) in assay [2]; 83.2% (active) in assay [3]; 51.2% in assay [4]; 87.3% (active) in assay [5]; 87.2% (active) in assay [6].

Regarding `CCN(CC)CCNCc1c[nH]c(=S)[nH]c1=O`, the growth inhibition in assay [1] was -7.25%; in assay [2] it was -1%; in assay [3], -19.4%; in assay [4], -1.05%; in assay [5] it was 1.35%; in assay [6], -9.45%.

Regarding `COC(=O)c1nc(N)nc(N)c1[N+](=O)[O-]`, the growth inhibition in assay [1] is -8.45%; in assay [2] it was -17.7%; in assay [3], -22.6%; in assay [4] it was -15.2%; in assay [5], -4.05%; in assay [6], -14.9%.

On to `CCCCC(/C=C(/C)C(=O)O)CC` (stereo unspecified), for which the growth inhibition in assay [1] was 6.9%; in assay [2], 1.6%; in assay [3], 3.9%; in assay [4], -1.8%; in assay [5], 3.3%; in assay [6], 0.9%.

Turning to `CC1=CC(N)C2CC1C2(C)C` (stereo unspecified), the growth inhibition in assay [1] was -9.3%; in assay [2], -17.1%; in assay [3], -29.1%; in assay [4], -37.6%; in assay [5], -2.2%; in assay [6] it was -1.65%.

Take `CCCCCCCCCCCCS(=O)(=O)CC(=O)O`: the growth inhibition in assay [1] is -8.65%; in assay [2], 7.9%; in assay [3] it was 8.15%; in assay [4], -84.2%; in assay [5], 29.4%; in assay [6] it was 9.05%.

On to `CCOC(OCC)c1ccc(O)cc1`, for which the growth inhibition is -4.4% in assay [1]; 3.15% in assay [2]; 20.3% in assay [3]; -19.2% in assay [4]; -2.2% in assay [5]; 12.1% in assay [6].

Consider `C=C(C)COc1ccc(C)cc1Br`, for which the growth inhibition in assay [1] was -4.05%; in assay [2], -4.05%; in assay [3], 0%; in assay [4] it was -51.8%; in assay [5], 7.1%; in assay [6] it was -13%.

Take `CC(=O)Oc1ccc2cc(Br)ccc2c1N(C(C)=O)C(C)=O`: the growth inhibition in assay [1] is 13.1%; in assay [2], -7.35%; in assay [3], 10.8%; in assay [4] it was -66.5%; in assay [5], 24.6%; in assay [6] it was -1.85%.

Turning to `CCOC(=O)C(=CN1C/C(=C/C(C)=C/c2ccccc2)SC1=S)C(=O)OCC`, the growth inhibition in assay [1] is -12.1%; in assay [2] it was 28.9%; in assay [3] it was 11.7%; in assay [4], -20.9%; in assay [5], 17.9%; in assay [6] it was 4.85%.

For `CCCC1OC(c2ccccc2)OCC1CC` (stereo unspecified), the growth inhibition is 6.45% in assay [1]; 20.2% in assay [2]; -12.7% in assay [3]; -36.9% in assay [4]; 15.8% in assay [5]; 9.05% in assay [6].

In the case of `CCCCN(CCCC)CCCNC(=S)Nc1ccccc1`, the growth inhibition in assay [1] is -3.25%; in assay [2], 24.2%; in assay [3], 38.1%; in assay [4], -7.25%; in assay [5], 3.25%; in assay [6] it was 36.4%.

Consider `Cc1cc(=O)oc2cc(NC(=O)C(CCCN=C(N)N)NC(=O)OCc3ccccc3)ccc12` (stereo unspecified), for which the growth inhibition was 26.5% in assay [1]; -17.4% in assay [2]; 23.1% in assay [3]; -2.95% in assay [4]; -4.1% in assay [5]; 7.1% in assay [6].

As to `CC(=O)CC(=O)NCCNC(=O)CC(C)=O`, the growth inhibition in assay [1] is -4.55%; in assay [2], -11.6%; in assay [3] it was 10.3%; in assay [4], 6.4%; in assay [5] it was -4.55%; in assay [6], 8.85%.

For `COC(=O)C1=C(c2ccccc2)c2ccc3ccccc3c2C1c1ccccc1` (stereo unspecified), the growth inhibition in assay [1] was 40.1%; in assay [2], -8.25%; in assay [3], 22.9%; in assay [4], 12.4%; in assay [5] it was 6.15%; in assay [6], 25.2%.
